The source of these data is PubChem BioAssay AID1986 (Sanford-Burnham Center for Chemical Genomics, 2009).

Among all 290,000 compounds or so, about 890 (0.31%) were called active. Rule as the data show it: active = inhibition mostly above about 52% (no sharp cut-off); inactive = mostly below about 76%. Many of the other results were omitted from the sample, so actives are more common in it than they were.

The nature of this assay: cell-free HIV fusion peptide-binding blockers – biochemical, uHTS, fluorescence dequenching, primary screen (AID 1986). Particulars: 30 min, stronger effect = higher value.
[1] abbreviates: measured here: repeat confirmation average inhibition, at 18.6 µM.

Usually inhibition stands for the drop in the measured response relative to a control, in per cent.

With `Cc1ccc(-c2nn(-c3ccccc3)cc2/C=C/C(=O)O)o1`, the inhibition (at 20 µM) is 5.9% (inactive).
Consider `O=C1CCC/C(=N/NC(=O)c2sc3ccccc3c2Cl)C1`, for which the inhibition by setting is: (at 20 µM) 81.5% (inactive); under setting [1], 39.7%.
As to `CC(C)c1onc(C(=O)NCCc2ccccc2)c1[N+](=O)[O-]`, where the note is “at 20 µM”, the inhibition is -0.8% (inactive).
Still for that read-out and setting: in the case of `CCOc1cc(/C=C2\SC(=Nc3ccccc3)N(c3ccccc3)C2=O)ccc1OCC(=O)O` it was 58.9% (active).
Regarding `COc1ccccc1NC(=O)c1nn(-c2ccc(F)c(F)c2)ccc1=O`, the inhibition (at 20 µM) is -0.5% (inactive).
On the same count and under the same terms, as for `CN(C)C(=O)c1ccc(-c2cc(C(F)(F)F)nn2C)s1`, the figure is -1.2% (inactive); as for `O=C(O)c1cccc(-c2ccc(/C=N/n3cnnc3)o2)c1`, 1.6% (inactive).
In the case of `COc1cc(/C=C(\C#N)c2nc3ccccc3[nH]2)cc(Br)c1OCc1ccccc1`, the inhibition (at 20 µM) was 6.5% (inactive).
The same measure, in the same setting: as for `O=C1NC(=S)S/C1=C\c1ccc(SCc2ccco2)o1`, the figure is 53.5% (active); as for `C(=N\Nc1nc(N2CCCC2)nc(N2CCCC2)n1)/c1ccncc1`, -0.1% (inactive).
With `COc1cc(/C=C2\C(=O)ON=C2c2ccccc2)cc(OC)c1OC`, the inhibition (at 20 µM) is 1.4% (inactive).
For the compound `COc1cccc(/C=N/NC(=O)c2oc3nc(-c4ccccc4)cc(-c4ccco4)c3c2N)c1`, the inhibition (at 20 µM) is 54.2% (active) and the inhibition under setting [1] came out at 55.5%.
For `O=C(CSC1=NCCS1)N1CCCC1`, the inhibition (at 20 µM) is 4.9% (inactive).
As to `N#Cc1c(N)sc(=S)c2c1CCCCC2`, for the setting “at 20 µM”, the inhibition is 50% (active).
In the case of `O=C(O)c1cccc(S(=O)(=O)N2CCOCC2)c1`, where the note is “at 20 µM”, the inhibition was -1% (inactive).
Still for that read-out and setting: as for `CCOC(=O)c1c(/N=C/C2=C(O)CCCC2=O)sc2c1CCCC2`, the figure is -0.2% (inactive).
Still for that read-out and setting: as for `Cc1ccc(NC(=O)c2cc([N+](=O)[O-])ccc2NCc2cccnc2)cc1`, the figure is -0.6% (inactive); as for `COCCSc1nnc(NC(=O)c2ccc(NC(=O)C(C)C)cc2)s1`, 1.5% (inactive); as for `CCn1c(SCC(=O)Nc2cc(C)on2)nnc1-c1ccc(S(=O)(=O)N2CCN(C)CC2)cc1`, -2.9% (inactive).
Turning to `COc1cc2ccccc2cc1C(=O)NC(=S)Nc1cc(C(=O)O)ccc1C`, the inhibition was 51.6% (inactive) (at 20 µM) and -1.6% under setting [1].
Take `O=C1/C(=C/c2ccco2)SC(=S)N1C1CCS(=O)(=O)C1` (centres undefined): the inhibition (at 20 µM) was 39.9% (inactive).
In the case of `O=C(O)C(Cc1ccccc1)N1C(=O)/C(=C/c2cccs2)SC1=S` (centres undefined), where the note is “at 20 µM”, the inhibition was 17.7% (inactive).
Consider `CCOC(=O)c1c(-c2ccc(OC)cc2)csc1/N=C/C1C(=O)CCCC1=O`, for which the inhibition (at 20 µM) was 52.3% (inactive) and the inhibition under setting [1] is 2.2%.
For `CCNc1nc(NC(C)C)nc(SCCOC(=O)c2ccccc2)n1`, where the note is “at 20 µM”, the inhibition was 2.3% (inactive).
For `C(=C\c1ccco1)/C1=NN(c2ccccc2)C(c2ccco2)C1` (centres undefined), the inhibition (at 20 µM) was 81.8% (active).
The same measure, in the same setting: as for `O=C(OCCN1C(=O)c2cccc3c(N4CCOCC4)ccc(c23)C1=O)c1ccccc1Cl`, the figure is 151% (inactive); as for `N#C/C(=C\c1ccc(N2CCCCC2)o1)C(=O)Nc1cccc(Br)c1`, 21.6% (inactive); as for `Cc1cc(C)n2nc(C(=O)N3CCOCC3)nc2n1`, -0.9% (inactive).
Turning to `CCCCC(=O)Nc1cccn2ncnc12`, the inhibition (at 20 µM) is 0.2% (inactive).
The same measure, in the same setting: in the case of `CCCn1c(=O)c2ccccc2n2c(SCN3C(=O)c4ccccc4C3=O)nnc12` it was 0.3% (inactive); in that of `Cc1ccc2c(c1C)NC(C(=O)O)C1CC=CC21` (centres undefined), 43.9% (inactive).
Same read-out and setting: in the case of `COc1c(O)cc2oc(-c3ccc(O)c(O)c3)cc(=O)c2c1O` it was 20.2% (inactive); in that of `CC(C)(C)C1C/C(=C/c2ccco2)C(=O)/C(=C/c2ccco2)C1` (centres undefined), 61.8% (active).
The same measure, in the same setting: in the case of `c1ccc(Cn2c[n+](Cc3ccccc3)cn2)cc1` it was -1.5% (inactive); in that of `Cc1ccc(/C=N/NC(=O)c2cc3c(ccc4ccccc43)o2)o1`, -1.7% (inactive).
`O=C(O)c1ccccc1-c1ccc(/C=c2\sc3nc4cc(Br)cnc4n3c2=O)o1`: the inhibition is 56.9% (inactive) (at 20 µM) and 28.9% under setting [1].
Taken in the same sequence, the figures for `Cc1ccc(N2C(=O)/C(=C\c3ccco3)SC2=S)cc1` were 71.5% (inactive) and -1.2%.
With `COc1ccc(S(=O)(=O)N(CCCN2CCOCC2)Cc2cccc(OC)c2OC)cc1`, the inhibition (at 20 µM) was -0.2% (inactive).
Same read-out and setting: as for `CSc1nc(-c2ccc(C)cc2)[nH]c1S(=O)(=O)c1ccccc1`, the figure is -0.2% (inactive).
On the same count and under the same terms, in the case of `CN(C)c1ccc(/C=C/c2nc3ccccc3s2)cc1` it was 3.1% (inactive); in that of `O=C(O)c1cccc(NC(=S)N/N=C/c2ccccc2OCc2ccc(Br)cc2)c1`, 65.6% (active); in that of `COc1ccc(OC)c(NC(=O)CN(C)S(=O)(=O)c2ccc3nc(C)sc3c2)c1`, -0.6% (inactive).
The same measure, in the same setting: in the case of `O=C(Cc1ccc([N+](=O)[O-])cc1)Nc1ccc2c(c1)OCO2` it was 0.9% (inactive); in that of `CC1CCC2(CC1)Nc1ccccc1C(=O)N2c1ccccc1` (centres undefined), -0.5% (inactive).
For the compound `Cc1ccc(Cl)cc1N1CCN(S(=O)(=O)c2ccc3c(c2)NC(=O)C(C)C(=O)N3)CC1` (centres undefined), the inhibition (at 20 µM) was 1.3% (inactive).
Same read-out and setting: as for `Cc1ccc(CS(=O)(=O)Cc2ccc(C(=O)NCCc3ccccc3)o2)cc1`, the figure is 0.5% (inactive).
The same measure, in the same setting: as for `COc1cc([N+](=O)[O-])ccc1N1C(=O)CC(Sc2nccc(C)n2)C1=O` (centres undefined), the figure is -1% (inactive); as for `Clc1ccccc1OCCN1CCC(Cc2ccccc2)CC1`, -0.6% (inactive); as for `Cc1ccc(/C=C2\SC(N3CCCCC3)=NC2=O)cc1`, -1.2% (inactive).
The same measure, in the same setting: as for `CC1CCC2(CC1)NC(=O)N(Cc1cc(=O)n3ccsc3n1)C2=O` (centres undefined), the figure is -0.3% (inactive); as for `CC1=CC(=O)c2c(O)ccc(O)c2C1=O`, 68.3% (active); as for `COc1cc(/C=C2\SC(=Nc3ccc(O)cc3)NC2=O)cc(OC)c1O`, -2.7% (inactive).
With `CCCC1(c2ccccc2)NC(=O)N(CC(=O)Nc2cc(OC)cc(OC)c2)C1=O` (centres undefined), the inhibition (at 20 µM) is 0.8% (inactive).
Still for that read-out and setting: in the case of `Cc1ccc(S(=O)(=O)N/N=C\c2cc([N+](=O)[O-])ccc2Cl)cc1` it was 2.5% (inactive); in that of `O=C(Nc1nnc(-c2ccco2)s1)C1CC1`, 0.3% (inactive); in that of `O=C(NC1CCCC1)C(c1ccncc1)N(C(=O)c1csnn1)c1ccc(F)cc1` (centres undefined), 0.5% (inactive).
The same measure, in the same setting: as for `CCOc1ccc(/C=C2\N=C(c3cccs3)OC2=O)cc1OC`, the figure is 6.4% (inactive).
Same read-out and setting: in the case of `CCOc1ccccc1N1CC(C(=O)Nc2ccccc2N2CCOCC2)CC1=O` (centres undefined) it was -1.3% (inactive).
In the case of `Cc1c(NC(=O)c2cccs2)c(=O)n(-c2ccccc2)n1C`, the inhibition (at 20 µM) was -1.2% (inactive).
In the case of `Nc1ccc(Cc2ccc(N)c(O)c2)cc1O`, the inhibition (at 20 µM) was 52.4% (active).
`O=C1C(c2cc(=O)c3ccccc3[nH]2)=C(O)c2ccccc21`: the inhibition (at 20 µM) is -2.1% (inactive).
`COc1cc(/C=C2/C(=N)N3C(=NC2=O)SN=C3S(C)(=O)=O)ccc1OC(=O)c1ccco1`: the inhibition (at 20 µM) was 58.3% (inactive) and the inhibition under setting [1] was 49.7%.
On to `CCOC(=O)C(=Cc1ccc(-c2ccsc2C(=O)OC)o1)C(=O)OCC`, for which the inhibition (at 20 µM) is 2.2% (inactive).
Still for that read-out and setting: as for `O=C(CCN1C(=O)/C(=C\c2ccco2)SC1=S)Nc1ccc(C(=O)O)c(O)c1`, the figure is 75.4% (active).
Turning to `CCc1oc2ccccc2c1C(=O)c1cc(Br)c(O)c(Br)c1`, the inhibition is 57.5% (active) (at 20 µM) and 71.4% under setting [1].
On to `CCOc1cc(/C=N/NC(N)=O)ccc1OCC(=O)Nc1ccc(C)c(C)c1`, for which, where the note is “at 20 µM”, the inhibition was -2% (inactive).
Still for that read-out and setting: in the case of `O=C(O)COc1ccc(/C=C2\SC(=Nc3ccccc3)N(c3ccccc3)C2=O)cc1` it was 36.9% (inactive); in that of `CC(C)N1CCc2c(sc(NC(=O)Cc3ccccc3)c2C#N)C1`, -0.4% (inactive); in that of `O=C(/C=C/c1ccc(OCCCF)cc1)NCc1ccc(Cl)c(Cl)c1`, 1.7% (inactive).
The same measure, in the same setting: as for `COc1ccccc1N1CCN(C(=O)CCc2ccc(S(=O)(=O)NCC(C)C)cc2)CC1`, the figure is 0.1% (inactive); as for `Cc1cccn2cc(CCNC(=O)c3ccco3)nc12`, -0.6% (inactive).
Still for that read-out and setting: as for `Cc1ccc(C(=O)NC(C(=O)Nc2cccc(S(N)(=O)=O)c2)C(C)C)cc1` (centres undefined), the figure is -1.6% (inactive); as for `CCOC(=O)Cn1c2ccc(OC)cc2c2nc3ccccc3nc21`, 3% (inactive); as for `CCOC(=O)CCSc1nc(C(C)(C)C)cc(C(F)(F)F)c1C#N`, -0.1% (inactive).
Take `COCc1cc(C)n(CC(=O)Nc2c(C)cccc2C)c(=O)c1C#N`: the inhibition (at 20 µM) is 0.1% (inactive).
`CC(=O)c1cccc(NC(=O)CSc2ccc(-c3ccc4c(c3)OCO4)nn2)c1`: the inhibition (at 20 µM) was 0.3% (inactive).
Take `Cc1cc2ccccn2c1C(=O)c1ccc(N/N=C/c2ccc(C(=O)O)cc2)c([N+](=O)[O-])c1`: the inhibition (at 20 µM) is 52.9% (active).
Same read-out and setting: as for `O=C(O)C(Cc1ccccc1)N1C(=O)/C(=C/c2cccc3ccccc23)SC1=S` (centres undefined), the figure is 52.6% (active).
Same read-out and setting: in the case of `CC1=NN(c2ccc(C)cc2)C(=O)/C1=C/c1ccc(-c2cc([N+](=O)[O-])ccc2O)o1` it was 45.2% (inactive).
As to `C=C1CCN([C@@H](C)C(=O)OCc2cccc(C)c2)S(=O)(=O)c2ccccc21`, the inhibition (at 20 µM) is 1.3% (inactive).
The same measure, in the same setting: as for `N#Cc1ccc2ccn(CC(=O)NCc3ccccc3)c2c1`, the figure is -1.6% (inactive); as for `N#CCCN(/N=C/c1cccnc1)C1=NS(=O)(=O)c2ccccc21`, -1.4% (inactive).
`O=C(COC(=O)c1ccc2c(c1)C(=O)N(Cc1ccco1)C2=O)NCC(F)(F)F`: under “at 20 µM”, the inhibition was 1.5% (inactive).
On the same count and under the same terms, as for `O=C(CSc1nnc(-c2ccccc2F)o1)NC1CCCCC1`, the figure is -0.3% (inactive); as for `CCc1nc(N[C@@H](CC(C)C)C(=O)O)c2oc3ccccc3c2n1`, 4.3% (inactive).
As for `CSC1=NSC2=NC(=O)/C(=C\c3cccs3)C(=N)N12`, the inhibition (at 20 µM) is 45.4% (inactive).
The same measure, in the same setting: as for `COc1ccccc1NC(=S)N=Nc1c(O)[nH]c2ccc(Br)cc12`, the figure is -1.3% (inactive).
For the compound `Cc1[nH]n(-c2ncc(-c3ccccc3)s2)c(=O)c1C(c1ccc(Cl)cc1)C(C#N)C#N` (centres undefined), under “at 20 µM”, the inhibition is 70.8% (active).
The same measure, in the same setting: in the case of `N#C/C(=C\c1ccc(-c2ccc(F)cc2)o1)C(=O)Nc1nc(-c2cccs2)cs1` it was 14.4% (inactive).
With `C[C@H](NC(=O)c1nc[nH]c1C(=O)NC(c1ccccc1)c1ccccc1)C(=O)OCc1ccccc1`, the inhibition (at 20 µM) is 2.7% (inactive).
Regarding `Cc1ccc2c(c1)N(CCC(=O)NCCCOC(C)C)C(=O)C(C)O2` (centres undefined), the inhibition (at 20 µM) was -1.1% (inactive).
